This note sets out measurements from PubChem BioAssay (Tox21).

Assay [1] can be described thus: qHTS RealTime-Glo MT Cell Viability Assay in HEK293 cells - 16 hour (AID 1224872). For activity change, negative = cytotoxicity: top concentration of the series differs between compounds. Note: nearly all actives have a fitted effect of over 50% in size. Note: potency is the fitted concentration of half-maximal effect. A digest of the protocol: (§1)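 Nonlytic real-time viability readout: viable cells convert prosubstrate to NanoLuc substrate, giving luminescence proportional to live cell number. HEK293, 600 cells/well, compound added after 5 h, continuous culture at 37 C.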
The nature of assay [2]: qHTS RealTime-Glo MT Cell Viability Assay in HepG2 cells - 8 hour (AID 1224873). Note: nearly all actives have a fitted effect of over 55% in size. Note: potency is the fitted concentration of half-maximal effect. A digest of the protocol:
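HepG2 cells mixed with RealTime-Glo MT reagents (NanoLuc plus cell-permeant prosubstrate) were seeded at 600 cells/well, incubated 5 h at 37 C/5% CO2, then pinned with compounds in DMSO; nonlytic luminescence tracked viability during 40 h treatment.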
In general terms: Quantitative high-throughput screening tests each substance at several concentrations.

Assay [3] in a line: A CellTox Green Cytotoxicity Assay to monitor cytotoxicity in HEK293 cells - 24 hour (AID 1224875). Note: series mostly up to about 77 µM; nearly all actives have a fitted effect of over 45% in size. A digest of the protocol: (§2)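 Dead-cell fluorescence measured kinetically: asymmetric cyanine dye, HEK293, 600 cells/well, 5 h settle, 23 nL cpd/DMSO, 37 C, reads 0–40 h every 8 h.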
The nature of assay [4]: qHTS RealTime-Glo MT Cell Viability Assay in HepG2 cells - 32 hour (AID 1224877). Note: nearly all actives have a fitted effect of over 55% in size. Note: potency is the fitted concentration of half-maximal effect. A digest of the protocol: (§3)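 Luminescence read-out: viable HepG2 cells reduce a prosubstrate to a NanoLuc substrate, giving a signal proportional to live cell number. Reads taken at 0, 8, 16, 24, 32 and 40 h of compound exposure at 37 C.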
Assay [5] can be described thus: A CellTox Green Cytotoxicity Assay to monitor cytotoxicity in HepG2 cells - 24 hour (AID 1224878). Note: nearly all actives have a fitted effect of over 45% in size. Note: potency is the fitted concentration of half-maximal effect. A digest of the protocol:
(§4)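 First, HepG2 cells (600/well) mixed with reagent were plated; second, after 5 h at 37 C they received compounds via pintool; third, fluorescence was measured at 0 h through 40 h at 8 h intervals.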

Assay [6] in a line: A CellTox Green Cytotoxicity Assay to monitor cytotoxicity in HepG2 cells - 40 hour (AID 1224879). Note: nearly all actives have a fitted effect of over 40% in size. Note: potency is the fitted concentration of half-maximal effect. A digest of the protocol: as §4
The nature of assay [7]: qHTS RealTime-Glo MT Cell Viability Assay in HEK293 cells - 0 hour (AID 1224880). For activity change, negative = cytotoxicity: top concentration of the series differs between compounds. Note: nearly all actives have a fitted effect of over 45% in size. Note: potency is the fitted concentration of half-maximal effect. A digest of the protocol: (§5)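 600 HEK293 cells per well, dispensed already mixed with RealTime-Glo MT reagents. Compound dosing came 5 h later. The same wells were read for luminescence at 0, 8, 16, 24, 32 and 40 h of exposure at 37 C.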
A short description of assay [8]: A CellTox Green Cytotoxicity Assay to monitor cytotoxicity in HEK293 cells - 32 hour (AID 1224881). Note: nearly all actives have a fitted effect of over 40% in size. Note: potency is the fitted concentration of half-maximal effect. A digest of the protocol: as §2
Assay [9] can be described thus: A CellTox Green Cytotoxicity Assay to monitor cytotoxicity in HepG2 cells - 0 hour (AID 1224882). Note: nearly all actives have a fitted effect of over 35% in size. A digest of the protocol: as §4
Assay [10] can be described thus: A CellTox Green Cytotoxicity Assay to monitor cytotoxicity in HepG2 cells - 32 hour (AID 1224883). Note: nearly all actives have a fitted effect of over 50% in size. Note: potency is the fitted concentration of half-maximal effect. A digest of the protocol: as §4
The nature of assay [11]: A CellTox Green Cytotoxicity Assay to monitor cytotoxicity in HEK293 cells - 8 hour (AID 1224884). Note: nearly all actives have a fitted effect of over 35% in size. A digest of the protocol:
as §2

Assay [12] is described as follows: qHTS RealTime-Glo MT Cell Viability Assay in HepG2 cells - 16 hour (AID 1224885). Note: nearly all actives have a fitted effect of over 50% in size. Note: potency is the fitted concentration of half-maximal effect. A digest of the protocol:
as §3

Assay [13] is described as follows: qHTS RealTime-Glo MT Cell Viability Assay in HEK293 cells - 24 hour (AID 1224886). For activity change, negative = cytotoxicity: top concentration of the series differs between compounds. Note: nearly all actives have a fitted effect of over 50% in size. Note: potency is the fitted concentration of half-maximal effect. A digest of the protocol: as §1
Assay [14] can be described thus: qHTS RealTime-Glo MT Cell Viability Assay in HEK293 cells - 8 hour (AID 1224887). A digest of the protocol:
as §5

Assay [15] in a line: A CellTox Green Cytotoxicity Assay to monitor cytotoxicity in HepG2 cells - 8 hour (AID 1224890). Note: nearly all actives have a fitted effect of over 45% in size. Note: potency is the fitted concentration of half-maximal effect. A digest of the protocol:
as §4

The nature of assay [16]: qHTS assay to identify small molecule antagonists of the estrogen receptor alpha (ER-alpha) signaling pathway using the BG1 cell line in the presence of 0.1 nM 17-beta-estradiol - cell viability counter screen (AID 1259241). Note: nearly all actives have a fitted effect of over 40% in size. Note: potency is the fitted concentration of half-maximal effect. A digest of the protocol: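 In this screen, hormone-deprived VM7Luc4E2 cells were seeded at 4,000 per well, dosed with compound and 0.1 nM estradiol final, and incubated 22 hr at 37C and 5% CO2; fluorogenic live-cell protease signal reported viability.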

Assay [17] can be described thus: A CellTox Green Cytotoxicity Assay to monitor cytotoxicity in HepG2 cells - 16 hour (AID 1224876). Note: nearly all actives have a fitted effect of over 45% in size. Note: potency is the fitted concentration of half-maximal effect. A digest of the protocol:
as §4

Assay [18] in a line: A CellTox Green Cytotoxicity Assay to monitor cytotoxicity in HEK293 cells - 16 hour (AID 1224888). Note: nearly all actives have a fitted effect of over 35% in size. A digest of the protocol:
as §2

The nature of assay [19]: qHTS RealTime-Glo MT Cell Viability Assay in HepG2 cells - 0 hour (AID 1224889). Note: nearly all actives have a fitted effect of over 50% in size. A digest of the protocol:
as §3

Assay [20] in a line: qHTS RealTime-Glo MT Cell Viability Assay in HEK293 cells - 40 hour (AID 1224874). Note: nearly all actives have a fitted effect of over 50% in size. Note: potency is the fitted concentration of half-maximal effect. Conditions: RealTime-Glo luminescence; max response: stronger effect = lower value. A digest of the protocol:
as §5

SMILES strings stand for the structures. Unmarked numbers belong to inactive results. Results filed as inconclusive are left out. Active and inactive are the calls of the source. Calls come from the whole dose curve; as a rule, active = well fitted curve in the direction sought with a large enough effect in the repeat runs; inconclusive = weak or mixed curves; inactive = no such curve, though single readings can be large; an effect the other way counts as inactive or inconclusive.
% is set by controls: 0 for no effect and ±100 for the full control effect.

Consider `C=C/C=C/C=C/CCCCC`, for which the activity change, negative = cytotoxicity in assay [1] was 13.8% [at 15.8 µM]; in assay [7] it was 0.841% [at 15.8 µM]; in [13], 13% [at 15.8 µM]; in assay [14], -1.22% [at 15.8 µM]; in [16], -4.24% [at 19 µM]. For the same compound, in assay [2], the viability change, negative = cytotoxic was -19.2% [at 15.8 µM]. The activity change in assay [3] is 1.62% [at 15.8 µM, stronger effect = higher value]. The activity change, negative = cytotoxic in assay [4] is 7.06% [at 15.8 µM]; in assay [12] it was -10.1% [at 15.8 µM]. Moreover, the figures for the cytotoxicity in [5] and in [9] were -3.54% [at 15.8 µM] and -3.64% [at 15.8 µM], respectively. Besides, the cytotoxicity increase in assay [6] is -4.48% [at 15.8 µM]; in [8], 13.2% [at 15.8 µM]; in assay [10], -4.15% [at 15.8 µM]; in assay [11] it was -3.53% [at 15.8 µM]; in assay [15], -1.01% [at 15.8 µM].
In the case of `CCc1c(Br)c(Br)c(Br)c(Br)c1Br`, the Potency result in assay [1], in [2], in [17], in [4], in assay [5] and in assay [6] was “inactive” in each case. For the same compound, the Potency result in assay [7], in assay [8], in assay [9], in [10], in assay [11] and in [12] was “inactive” throughout. Also, the Potency result in [13], in [14], in assay [18], in [19], in [15] and in [16] was “inactive” throughout.
For the compound `C[C@@]12C(=O)OC(=O)[C@]1(C)C1CCC2O1`, the Potency in [1] is 5.35 µM (active); in assay [20], 6.01 µM (active); in assay [17] it was 23.9 µM (active); in assay [4] it was 1.51 µM (active); in assay [5], 19 µM (active); in assay [6] it was 10.7 µM (active). The Potency is 9.52 µM (active) in assay [10], 6.74 µM (active) in [13] and 23.9 µM (active) in assay [15]. The Potency entry in [3], in [7], in assay [8], in assay [9], in assay [11] and in assay [18] was “inactive” in each case.
As to `O=C1NCN(c2ccccc2)C12CCN(CCCC(c1ccc(F)cc1)c1ccc(F)cc1)CC2`, the Potency was 19 µM (active) in assay [1]; 10.7 µM (active) in [2]; 9.52 µM (active) in assay [17]; 6.01 µM (active) in [4]; 7.56 µM (active) in assay [5]; 6.74 µM (active) in [6]. Besides, the Potency was 23.9 µM (active) in assay [8]; 6.74 µM (active) in assay [10]; 7.56 µM (active) in [12]; 19 µM (active) in assay [13]; 10.7 µM (active) in assay [15]; 13.3 µM (active) in assay [16]. Moreover, the Potency entry in assay [7], in assay [9], in assay [11] and in [19] was “inactive” throughout.
As for `Nc1ncnc2c1ncn2[C@@H]1O[C@H](COP(=O)(O)O)[C@@H](O)[C@H]1O`, the Potency entry in [1], in [3], in assay [17], in assay [4], in assay [5] and in assay [6] was “inactive” in each case. In addition, the Potency entry in assay [7], in [8], in assay [9], in assay [10], in [11] and in assay [14] was “inactive” in each case. The Potency entry in [18] and in assay [16] was “inactive” in each case. The max response in assay [20] was 3.96%.
In the case of `CO[C@H]1C=CO[C@@]2(C)Oc3c(C)c(O)c4c(O)c(cc(O)c4c3C2=O)NC(=O)/C(C)=C\C=C/[C@H](C)[C@H](O)[C@@H](C)[C@@H](O)[C@@H](C)[C@H](OC(C)=O)[C@@H]1C`, the Potency entry in assay [1], in [2], in [3], in assay [17], in assay [4] and in [5] was “inactive” each time. Besides, the Potency entry in [6], in assay [9], in assay [10], in assay [11], in [12] and in assay [13] was “inactive” in each case. Besides, the Potency entry in [18] and in assay [15] was “inactive” in each case. Further, in assay [7], the Potency was 17.5 µM (active).
For `CC(C)(C)c1n[nH]c(=O)n(N)c1=O`, the Potency result in assay [1], in assay [2], in assay [3], in assay [17], in assay [4] and in assay [5] was “inactive” each time. Also, the Potency entry in [6], in assay [7], in assay [8], in assay [9], in [10] and in assay [11] was “inactive” in each case. For the same compound, the Potency entry in assay [12], in [14], in assay [18], in [15] and in assay [16] was “inactive” each time.
On to `CC(COC(=O)c1ccccc1)OC(=O)c1ccccc1` (configuration not stated), for which the Potency result in [1], in [2], in [3], in assay [17], in assay [4] and in assay [5] was “inactive” in each case. The Potency result in [6], in [7], in assay [9], in assay [10], in assay [11] and in [12] was “inactive” throughout. The Potency entry in [13], in assay [14], in assay [19], in assay [15] and in assay [16] was “inactive” each time.
With `C=CC(=O)OCCC#N`, the Potency entry in assay [1], in assay [2], in assay [3], in [17], in [4] and in [5] was “inactive” throughout. In addition, the Potency entry in assay [6], in assay [7], in assay [8], in assay [10], in [11] and in assay [12] was “inactive” each time. Also, the Potency result in assay [14], in [18], in assay [15] and in assay [16] was “inactive” each time.
`CCN(CC)CCCN(c1ccccc1)C1Cc2ccccc2C1`: the Potency entry in assay [1], in assay [2], in assay [3], in assay [4], in assay [9] and in assay [11] was “inactive” each time. In addition, the Potency result in assay [12], in assay [14], in assay [18], in [19], in assay [15] and in [16] was “inactive” throughout. Also, the Potency in [5], in [6] and in [10] was 23.9 µM (active) throughout.
Turning to `CN(C)CCOC(c1ccccc1)c1ccccc1` (tested in a mixture with another compound), the Potency result in [1], in [2], in assay [17], in assay [4], in [5] and in assay [6] was “inactive” throughout. In addition, the Potency entry in [7], in assay [8], in assay [9], in [10], in assay [11] and in [12] was “inactive” in each case. Moreover, the Potency result in assay [13], in assay [14], in assay [18], in [19] and in assay [15] was “inactive” throughout.
`CCCC(=O)OCC(COC(=O)CCC)OC(=O)CCC`: the Potency result in assay [1], in assay [2], in assay [3], in assay [4], in assay [5] and in assay [6] was “inactive” in each case. Also, the Potency entry in assay [7], in [8], in assay [9], in [10], in [11] and in assay [12] was “inactive” in each case. The Potency entry in [13], in assay [14] and in assay [16] was “inactive” throughout.
